The record followed here is PubChem BioAssay (Tox21).

The structures appear in SMILES notation. Records with an inconclusive call do not appear. Active and inactive are the calls of the source. Unless noted, calls follow the shape of the dose curve; as a rule, active = well fitted curve in the direction sought with a large enough effect in the repeat runs; inconclusive = weak or mixed curves; inactive = no such curve, though single readings can be large; an effect the other way counts as inactive or inconclusive.

Assay [1] is described as follows: qHTS assay for small molecules that induce genotoxicity in human embryonic kidney cells expressing luciferase-tagged ATAD5 (AID 651632). Also: nearly all actives have a fitted effect of over 15% in size. Also: potency is read from the fitted curve at half-maximal effect. Particulars: HEK293T ATAD5-luciferase induction, 16 h; series mostly up to 83.3 µM. Put shortly: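 HEK293T cells carrying luciferase-tagged ATAD5 were given compound or DMSO vehicle and incubated 16 hr at 37C, 5% CO2. Luciferase activity was read after 30 min at room temperature with Amplite; a rise signals genotoxic stress.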
On the technique in general: Quantitative high-throughput screening tests each substance at several concentrations.

Assay [2] is described as follows: qHTS assay for small molecule agonists of the p53 signaling pathway - cell viability (AID 651633; calls by dose curve;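 also: p53RE-bla HCT reporter cells with a stable beta-lactamase p53 reporter; nearly all actives have a fitted effect of over 30% in size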). Particulars: p53RE-bla HCT-116 viability, ATP luminescence, 16 h; series mostly up to 83.3 µM. Put shortly: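 p53RE-bla cells were treated with compound for 16 hours at 37 C. Cytotoxicity was then measured as CellTiter-Glo luminescence after 30 min at room temperature.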

Assay [3] is described as follows: qHTS assay for small molecules that induce genotoxicity in human embryonic kidney cells expressing luciferase-tagged ATAD5 - cell viability (AID 651634; calls by dose curve; also: nearly all actives have a fitted effect of over 25% in size). Particulars: HEK293T ATAD5-luc cells viability, CellTiter-Fluor, 15.5 h; series mostly up to 83.3 µM. Put shortly:
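HEK293T cells carrying luciferase-tagged ATAD5, 2,000 cells/well, exposed to compound for 15.5 hr at 37C. Viability read as live-cell protease activity by CellTiter-Fluor fluorescence after 30 min at 37C.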

Assay [4] is described as follows: qHTS assay for small molecule disruptors of the mitochondrial membrane potential - cell viability (AID 720634; calls by dose curve;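 also: human HepG2 liver cancer cells; nearly all actives have a fitted effect of over 20% in size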). The note with it: HepG2 viability, ATP luminescence (CellTiter-Glo), 1 h; series mostly up to 83.2 µM. Put shortly: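 HepG2 cells, 2,000 per well, attached overnight, then treated 1 hr at 37 C, 5% CO2. Viability read as ATP by CellTiter-Glo luminescence after 30 min at room temperature. Read in the same wells as the m-MPI membrane-potential dye assay.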

Assay [5] in a line: qHTS assay to test for compound auto fluorescence at 590 nm (red) in HepG2 cells (AID 720674). Particulars: HepG2 autofluorescence, red 540/590 nm, 1 h; series mostly up to 91.3 µM. Put shortly: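 HepG2 cells, 2,000 per well in MEM with 10% FBS, attached overnight at 37 C, then got 23 nL compound or DMSO. After 1 hr at 37 C, 5% CO2, red fluorescence was read at 540/590 nm against Rose Bengal sodium as reference.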

Assay [6] can be described thus: qHTS assay to test for compound auto fluorescence at 535 nm (green) in HepG2 cells (AID 720675). Particulars: green autofluorescence 485/535 nm, 1 h; series mostly up to 91.3 µM.
A short description of assay [7]: qHTS assay to test for compound auto fluorescence at 460 nm (blue) in HEK293 cells (AID 720678). Particulars: blue autofluorescence 405/460 nm; series mostly up to 91.3 µM. The procedure, abridged: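 Measured: blue fluorescence (Ex 405/Em 460 nm) of compound-treated HEK293 cells, incubated overnight at 37C with 5% CO2 and scaled to triamterene equivalents.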
Assay [8] in a line: qHTS assay to test for compound auto fluorescence at 590 nm (red) in HEK293 cells (AID 720679). The note with it: red autofluorescence 540/590 nm; series mostly up to 91.3 µM. The procedure, abridged:
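Using HEK293 cells at 2,000 per well, the screen added 23 nL of each compound after cell attachment and incubated overnight (37C, 5% CO2). The plate reader then captured red-label fluorescence, Ex/Em 540/590nm.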

Assay [9] in a line: qHTS assay for small molecule disruptors of the mitochondrial membrane potential (AID 720635). Also: potency is read from the fitted curve at half-maximal effect. Particulars: HepG2 mitochondrial membrane potential, Mito-MPS dye ratio; series mostly up to 83.2 µM. Put shortly:
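HepG2 cells exposed to compound 1 hr at 37C, then Mito-MPS dye 30 min. Ratio read of aggregate (540/590 nm) versus monomer (490/535 nm) fluorescence.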

In the case of `O=C(Nc1ccccc1)c1ccccc1I`, the Potency entry in [1], in assay [2], in [3] and in assay [4] was “inactive” each time. For the same molecule, the outcome in assay [5], in [6], in assay [7] and in assay [8] was inactive.
As for `COP(=S)(OC)Oc1c(Cl)cc(C)cc1Cl`, the Potency entry in assay [1], in [2], in assay [3] and in [4] was “inactive” in each case. In assay [9], the Potency is 24.3 µM (active). The outcome in assay [5], in [6], in assay [7] and in assay [8] was inactive.
With `CC(CCc1ccccc1)NC(C)C(O)c1ccc(O)cc1` (centres undefined), the Potency result in assay [1], in [2], in assay [3] and in [4] was “inactive” throughout. The outcome in assay [5], in [6], in assay [7] and in [8] was inactive.
Regarding `CCN(CC)CCOC(=O)C(C)(c1ccccc1)c1ccccc1`, the Potency result in assay [1], in [2], in assay [3] and in assay [4] was “inactive” each time. Moreover, the molecule was classed as inactive in assay [5], in assay [6], in [7] and in assay [8].
On to `CCCCc1ccc(O)cc1`, for which the Potency result in assay [1], in assay [2], in assay [3] and in assay [4] was “inactive” throughout. Further, the Potency in [9] is 48.5 µM (active). In addition, the outcome in assay [5], in assay [6] and in assay [7] was inactive.
On to `CCc1cc2c(s1)-n1c(C)nnc1CN=C2c1ccccc1Cl`, for which the Potency in assay [1] is 26.6 µM (active). The Potency result in assay [2], in assay [3] and in assay [4] was “inactive” each time. Moreover, the outcome in assay [5], in assay [6] and in assay [7] was inactive.
Consider `COc1ncc(F)c2nc(S(=O)(=O)Nc3c(F)cccc3F)nn12`, for which the Potency result in assay [1], in assay [2], in [3] and in assay [4] was “inactive” each time. The molecule was classed as inactive in assay [5], in assay [6] and in assay [7].
In the case of `COC(=O)c1ccccc1S(=O)(=O)NC(=O)N(C)c1nc(C)nc(OC)n1`, the Potency result in assay [1], in assay [2], in [3] and in [4] was “inactive” in each case. For the same molecule, the call in assay [5], in [6], in [7] and in [8] was inactive.
As to `CCOP(=S)(OCC)Oc1ncn(-c2ccccc2)n1`, the Potency entry in [1], in [2], in [3] and in assay [4] was “inactive” throughout. In addition, the Potency in assay [9] is 6.86 µM (active). Also, the call in assay [5], in assay [6], in assay [7] and in [8] was inactive.
As to `CCOP(=O)(N=C1SCCS1)OCC`, the Potency entry in assay [1], in [2], in [3] and in assay [4] was “inactive” in each case. Besides, the call in [5], in assay [6] and in [7] was inactive.
